The list is not random: actives were taken first. Their share in the collection is about 4%.
ADAM10 inh: ADAM10 inhibition, QFRET primary screen. recombinant ADAM10, EDANS/DABCYL FRET peptide cleavage, 3 h. O14672. 0.62% of 370,000 active. AID 720582. inhibition, % at 7 µM;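 active = inhibition above a per-campaign cutoff equal to the mean of compounds falling between control-based bounds plus 3 SD, cut at about 20% in these data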;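 note: 0% = DMSO wells while the 100% control is not disclosed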
aDG glyco up: alpha-DG glycosylation activation. Pro5-aDG cells, alpha-DG glycosylation AlphaScreen (IIH6); 0% Pro5, 100% B10-LARGE cell signal. activation, % at 10 µM. 0.22% of 360,000 active. AID 624168;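 active = activation of at least 8% versus controls, or a plate z-score of at least 8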;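 note: Pro5 are CHO cells carrying HIG-tagged alpha-DG that lacks glycosylation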
FAS TE block: FAS thioesterase (human) inhibition; AID 602261; 0.67% of 360,000 active; P49327; recombinant FAS-TE, OMFH fluorogenic substrate, fluorescence endpoint; inhibition, % at 15 µM;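 active = compounds whose normalised, plate-corrected inhibition of enzyme fluorescence in the single-dose primary screen is 50% or more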;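 note: 0% = DMSO with enzyme and 100% = substrate without enzyme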
GRIN3A LBD mod: modulators (binders) of human NR3A ligand-binding domain; NR3A LBD differential scanning fluorimetry, Tm shift; 0% = protein alone, 100% = glycine-bound protein; Tm shift relative to glycine control, % at 25 µM; 2.5% of 340,000 active;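 active = melting temperature shift of at least 10% of the positive control shift, at one fixed dose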
ADAM17 inh: inhibits human ADAM17; P78536; recombinant ADAM17, EDANS/DABCYL FRET peptide cleavage; inhibition, % at 6.95 µM; 0.83% of 370,000 active;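 active = inhibition above the mean of compounds lying between control limits plus 3 SD, set per campaign, cut at about 8.5% in these data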;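 note: 0% = DMSO-only wells as the low control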
Target sequence (P78536 215-824 limits assumed): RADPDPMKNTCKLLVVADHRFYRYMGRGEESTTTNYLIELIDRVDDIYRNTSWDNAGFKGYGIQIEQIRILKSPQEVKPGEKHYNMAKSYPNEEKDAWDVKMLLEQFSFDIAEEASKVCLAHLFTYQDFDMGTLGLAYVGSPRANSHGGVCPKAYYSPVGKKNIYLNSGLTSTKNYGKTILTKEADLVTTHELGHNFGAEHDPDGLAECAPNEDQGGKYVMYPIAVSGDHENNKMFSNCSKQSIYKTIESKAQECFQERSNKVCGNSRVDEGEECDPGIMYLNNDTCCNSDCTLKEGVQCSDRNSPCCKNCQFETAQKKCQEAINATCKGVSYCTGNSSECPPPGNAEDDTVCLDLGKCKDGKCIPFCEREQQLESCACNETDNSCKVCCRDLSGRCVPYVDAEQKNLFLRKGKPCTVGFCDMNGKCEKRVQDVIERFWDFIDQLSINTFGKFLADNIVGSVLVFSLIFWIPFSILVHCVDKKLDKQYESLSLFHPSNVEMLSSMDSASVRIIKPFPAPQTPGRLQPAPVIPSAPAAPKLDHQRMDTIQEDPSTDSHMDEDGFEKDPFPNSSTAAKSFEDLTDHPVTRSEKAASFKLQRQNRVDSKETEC
ADAM10 ctr: inhibits human ADAM10 in ADAM17 exosite counter-screen. shares compounds with ADAM17 inh. recombinant ADAM10, EDANS/DABCYL FRET peptide cleavage, 3 h. inhibition, % at 6.95 µM. 47% of 2,900 active. AID 743256;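 active = mean inhibition over the triplicate runs exceeds the activity threshold set in the earlier primary screen, cut at about 20% in these data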;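 note: 0% = DMSO wells and 100% = marimastat wells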
ADAM17 confirm: confirmation of inhibitors of human ADAM17. shares compounds with ADAM17 inh. recombinant ADAM17, EDANS/DABCYL QFRET peptide cleavage. inhibition, % at 6.95 µM. 65% of 2,900 active. AID 743257;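 active = mean inhibition across replicates above the hit cutoff set in the primary screen, cut at about 8.5% in these data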;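 note: 0% = DMSO wells and 100% = marimastat wells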
* hit, by the source's call; i = inactive; . = not tested or not shown.

SMILES	ADAM10 inh	aDG glyco up	FAS TE block	GRIN3A LBD mod	ADAM17 inh	ADAM10 ctr	ADAM17 confirm
O=C(Nc1ccc(S(=O)(=O)N2CCOCC2)cc1)c1ccco1	-10	0	-8	0	-4	.	.
O=C(CCC(=O)OCC(=O)c1ccccc1)Nc1cccc2cccnc12	18	0	-6	1	8.7*	0	1
OC(c1ccc(-c2ccccc2)cc1)c1ncc(-c2ccc(F)cc2)[nH]1 (stereo not given)	19	0	15	.	11*	23*	12*
COc1cccc(-c2cnc3c(NC=O)cc(-c4ccccc4)cn23)c1	-25	0	20	.	-9	.	.
O=C(Nc1nccs1)C1CCN(S(=O)(=O)c2ccccc2)CC1	-8	0	-2	0	-1	.	.
CC(C)C[C@H](NC(=O)c1[nH]cnc1C(=O)Nc1ccccc1)C(=O)OC(C)(C)C	27*	0	24	-8	14*	40*	20*
CC(NC(=S)NC1CCCCC1)C(c1cccs1)N1CCOCC1 (stereo not given)	-3	0	-1	0	-7	.	.
C[C@H](N)C(=O)NC[C@H]1O[C@@H](n2cnc3c(N)ncnc32)[C@H](O)[C@@H]1O	-2	0	-6	3	1	.	.
COC(=O)c1cccc(NC(=O)C(C)N2C(=O)c3ccccc3C2=O)c1 (stereo not given)	-1	0	-4	0	2	.	.
COc1ccc(C)cc1S(=O)(=O)N(C)CC(=O)Nc1ccc2c(c1)OCO2	14	0	-7	0	10*	5	5
Cc1cccc(N2CCN(C(=O)c3ccc(CS(=O)Cc4ccc(Cl)cc4)o3)CC2)c1C (stereo not given)	19	0	21	-6	11*	18	12*
C=CCn1c(SCC(=O)Nc2ccccc2-c2ccccc2)nnc1-c1ccc(Cl)cc1	16	.	.	.	9.3*	22*	15*
CCOc1ccc(NC(=O)CSc2nc3ccccc3c(=O)n2CCCC(=O)NCC2CCCO2)cc1 (stereo not given)	1	0	-8	-1	0	.	.
O=C(NCc1ccccc1)c1c[nH]c2cc3c(cc2c1=O)OCCO3	-9	0	-11	4	-5	.	.
COC(=O)C1=C(C)N(Cc2cccc(C(F)(F)F)c2)C(=NCc2ccc(C(F)(F)F)cc2)NC1c1ccc(F)cc1 (stereo not given)	4	.	.	.	9.5*	22*	12*
COc1ccc2ccccc2c1/C=N/NC(=O)c1ccccc1F	-8	0	9	2	-2	.	.
CCOC(=O)C1(CC2CCCCO2)CCN(C(=O)Nc2cccc(SC)c2)CC1 (stereo not given)	2	0	6	11*	9.2*	3	0
CCOC(=O)N1CCC(n2c(SCC(=O)Nc3ccccc3OC)nc3ccccc3c2=O)CC1	17	0	36	1	10*	29*	16*
Cc1ccc(N2CCN(C(=O)C(=O)c3cccc([N+](=O)[O-])c3)CC2)cc1	-10	0	.	.	-2	.	.
Cc1ccc(C(=O)c2sc3nsc(C)c3c2N)cc1	9	0	2	-11	5	.	.
CCc1ccccc1NC(=O)NC1CC2CCC(C1)N2Cc1cccs1 (stereo not given)	-7	0	-3	-2	2	.	.
CC(C)(C)OC(=O)N1CCC2(CC1)Oc1ccc(F)cc1C(=O)C21CC(c2cccnc2)=NO1 (stereo not given)	-23	0	4	0	-8	.	.
O=C(NCCc1ccc(Cl)cc1)C12CC3CC(CC(O)(C3)C1)C2	-11	0	-3	1	-4	.	.
COC(=O)c1cccc(Cn2c(Cl)c(/C=N/Nc3ccccc3C)sc2=O)c1	14	-1	26	-10	9.5*	20	12*
COc1ccc(-n2c(SCC(=O)Nc3ccc4c(c3)OCO4)nc3c(c2=O)SCC3)cc1	1	0	7	0	-1	.	.
SMILES	ADAM10 inh	aDG glyco up	FAS TE block	GRIN3A LBD mod	ADAM17 inh	ADAM10 ctr	ADAM17 confirm
COC(=O)[C@]12C[C@H](CC(=O)NCc3ccccc3)C(=O)N(Cc3ccco3)C1=C[C@H](COCc1ccccc1)O[C@@H]2C	6	.	.	.	10*	27*	12*
C[C@@H]1CN([C@H](C)CO)C(=O)c2cc(NC(=O)Cc3ccccc3)ccc2O[C@H]1CN(C)Cc1ccc(Oc2ccccc2)cc1	19	1	18	1	9.2*	28*	19*
COc1ccccc1N1CCN(C(=O)c2onc(C)c2Cl)CC1	-4	0	1	0	2	.	.
CCOc1ccc(-c2[nH]ncc2-c2ccccc2)c(O)c1	6	1	-57	-1	1	.	.
Clc1ccc2c(NCc3ccccn3)ccnc2c1	-37	1	-4	-1	-20	.	.
COc1cc(NC(=O)c2ccccc2Cl)ccc1NC(=O)c1cccs1	5	0	4	0	-2	.	.
CCN1C(=O)[C@@H]2[C@@H](c3ccc(-c4cccc(Cl)c4)c(OC)c3)N3CCCC[C@@]3(C(=O)OC)[C@@H]2C1=O	13	0	25	-2	9.9*	20*	16*
COc1ccc(NC(C)c2ccccc2)cc1 (stereo not given)	-1	0	-1	-4	-2	.	.
Cc1cccc(/C(N)=N/OC(=O)N2CCOCC2)c1	2	0	-4	0	13*	14	12*
Cc1cccc2cc(C3CC(c4ccco4)=NN3S(=O)(=O)c3ccccc3)c(Cl)nc12 (stereo not given)	10	0	48	1	9.4*	20*	12*
COc1ccc(-c2c(-c3ccc(OCC(=O)NN)cc3O)n[nH]c2C(F)(F)F)cc1	19	0	3	-5	12*	10	8
COC(=O)C1CN(CC(C)C)CCS(=O)(=O)N1Cc1ccc(OC)cc1 (stereo not given)	4	.	.	.	-2	.	.
O=C(Nc1ccccc1)c1cccc(N2C(=O)C3C4C=CC(C4)C3C2=O)c1 (stereo not given)	-6	0	-1	1	-2	.	.
COC(=O)C1=C(C)N(Cc2cccc(C(F)(F)F)c2)C(=NCc2ccc3c(c2)OCO3)NC1c1ccc(F)cc1 (stereo not given)	-7	.	.	.	9.9*	19	12*
CCOC(=O)[C@H]1[C@H]2COc3ccc(Br)cc3[C@@H]2N2C(=O)CN(Cc3ccc(C)cc3)C(=O)[C@@]12C	16	0	23	0	9.6*	28*	17*
Nc1ncnc2c1ncn2CCNCCc1ccccc1	4	0	-4	6	-2	.	.
CCOc1ccc(NC(=O)CN(C)C(=O)c2cn(-c3ccc(C)cc3)nc2-c2cccc(OC)c2)cc1OCC	9	-1	34	3	14*	34*	18*
CNC(=O)c1cc(Oc2ccc(NC(=O)c3[nH]c(-c4ccccc4)c4c3C(=O)N(C)C4=O)cc2)ccn1	-16	0	3	.	0	.	.
